These results are taken from PubChem BioAssay.

Experiment [1] deals with XIP peptide (Xip251-270) binding. Put plainly: small-molecule binders of XIP peptide, primary screen, biochemical, small-molecule microarray, fluorescence 635/667 nm, 0.1 µg/mL protein (AID 1182). Conditions: fluorescent protein binding, 635 nm, higher = more signal, called active from +8 up or from −8 down.
A further experiment relates to XIP peptide (Xip251-270). Put plainly: small-molecule binders of XIP peptide, primary screen, biochemical, small-molecule microarray, fluorescence 635/667 nm, 0.5 µg/mL protein (AID 1183). Conditions: small-molecule microarray binding, fluorescence 635 nm; higher = more signal.
Experiment [2] in a line: Plasmodium falciparum growth inhibition, primary screen, strain 3D7, DAPI fluorescence, 100 nL (AID 1184).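 Note: parasites grown inside human red blood cells in medium with human serum.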 Conditions: P. falciparum 3D7 growth, 3 d, higher = more signal.
The target of experiment [3] is Homeobox protein Hox-A13 (Mus musculus) (UniProt Q62424). In words: inhibitors of HoxA13-DNA binding, primary screen, biochemical, fluorescence polarization, labeled oligonucleotide (AID 1185). Conditions: 15 min, higher = more signal, called active from +8 up or from −8 down. For orientation: Fluorescence polarisation rises when a labelled molecule tumbles more slowly, as on binding a larger partner.

A short description of experiment [4]: inhibitors of hydroxyurea-induced Chk1 phosphorylation, primary screen, imaging, HeLa, phospho-Chk1 antibody, percent positive cells (AID 1186). Conditions: hydroxyurea-induced phospho-Chk1 immunofluorescence imaging, higher = more signal.
A short description of experiment [5]: inhibitors of hydroxyurea-induced Chk1 phosphorylation, primary screen, imaging, HeLa, phospho-Chk1 nuclear intensity (AID 1187). Conditions: hydroxyurea-induced phospho-Chk1 immunofluorescence imaging, higher = more signal.

Activity calls are given as the source filed them. Unless noted, the rule behind the calls is not given here.

Homeobox protein Hox-A13 (Mus musculus), sequence (Q62424 whole entry, looked up): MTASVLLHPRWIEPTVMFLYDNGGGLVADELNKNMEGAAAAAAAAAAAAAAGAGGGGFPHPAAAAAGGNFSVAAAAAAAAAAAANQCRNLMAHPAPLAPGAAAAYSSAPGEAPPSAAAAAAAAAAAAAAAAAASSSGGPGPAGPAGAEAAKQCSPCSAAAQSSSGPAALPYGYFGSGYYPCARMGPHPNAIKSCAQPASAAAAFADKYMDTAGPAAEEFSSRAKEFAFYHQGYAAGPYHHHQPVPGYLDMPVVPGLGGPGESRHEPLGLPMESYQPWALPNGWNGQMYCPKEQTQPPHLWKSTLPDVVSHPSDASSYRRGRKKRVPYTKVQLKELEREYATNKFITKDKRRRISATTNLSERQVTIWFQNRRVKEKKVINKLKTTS

For the compound `COC(=O)[C@@]1(Cc2ccccc2)[C@H]2c3cc(C(=O)N4CCCC4)n(CCO)c3C[C@H]2CN1C(=O)c1ccccc1`, the composite z-score in experiment [1] is 1.06 (inactive); in the experiment on XIP peptide (Xip251-270), 0.824. The z-score in experiment [2] was -1.29; in experiment [3] it was -0.89 (inactive); in experiment [4], -0.536 (inactive); in experiment [5], -0.0989 (inactive).

On to `CCCC[C@H]1OB(O)C[C@H]2C1=C(COc1ccccc1)Cn1c(=O)n(-c3ccccc3)c(=O)n12`, for which the figures for the composite z-score (in experiment [1]; in the experiment with XIP peptide (Xip251-270)) were 1.9 (inactive) and 0.286, respectively. For the same compound, the z-score in experiment [2] was -0.902; in experiment [3] it was -7.43 (inactive); in experiment [4] it was -0.309 (inactive); in experiment [5], -0.247 (inactive).

In the case of `COc1ccc(CCNC(=O)[C@@H]2c3ccccc3C(=O)N(Cc3ccccc3C(F)(F)F)[C@H]2c2ccc(CO)cc2)cc1`, the values for the composite z-score (in experiment [1]; in the experiment with XIP peptide (Xip251-270)) were -0.251 (inactive) and 0.766, respectively. Besides, the z-score in experiment [2] is -0.756; in experiment [3] it was -3.85 (inactive); in experiment [4] it was 0.239 (inactive); in experiment [5] it was 0.61 (inactive).

As to `CO[C@H]1O[C@H](CO)[C@@H](OC(=O)Nc2cccc(F)c2)[C@H](OC(=O)Nc2ccc3c(c2)OCO3)[C@H]1OC(=O)Nc1ccc2c(c1)OCO2`, the composite z-score in experiment [1] was 1.87 (inactive); with XIP peptide (Xip251-270), 0.813. Further, the z-score in experiment [2] is -1.34; in experiment [3], -7.92 (inactive); in experiment [4], -0.178 (inactive); in experiment [5], 0.0427 (inactive).

Take `C[N+](C)(C)CCCC[C@@H]1NC(=O)[C@@H]2C[C@H](C(=O)NCCCCCNC(=O)CS)[C@H](c3cccc(OCCO)c3)N2C1=O`: the values for the composite z-score (in experiment [1]; in the experiment on XIP peptide (Xip251-270)) were 0.17 (inactive) and -0.0808, respectively. Also, the z-score was 0.0793 in experiment [2], -3.31 (inactive) in experiment [3], -0.209 (inactive) in experiment [4] and -0.123 (inactive) in experiment [5].

As to `CC(C)N1CC=CC23O[C@@H]4C=CCOC(=O)[C@@H]4[C@H]2C(=O)N(CCCCCCO)[C@@H]3C1=O` (some centres not stated), the composite z-score in experiment [1] was -0.0725 (inactive); in the experiment with XIP peptide (Xip251-270) it was -0.262. Further, the z-score was -0.511 in experiment [2], -3.69 (inactive) in experiment [3], 0.477 (inactive) in experiment [4] and 0.454 (inactive) in experiment [5].

Consider `C=CCOc1ccc([C@@H]2CC=C(C(=O)OCC)[C@H](c3cccc(Br)c3)N2S(=O)(=O)c2ccc(C)cc2)cc1`, for which the values for the composite z-score (in experiment [1]; with XIP peptide (Xip251-270)) were -0.355 (inactive) and -0.498, respectively. Further, the z-score in experiment [2] was -1.94; in experiment [3] it was 0.422 (inactive); in experiment [4], -0.0778 (inactive); in experiment [5], 0.295 (inactive).

`COc1ccc(C#Cc2ccc3c(c2)[C@]2(C(=O)N3)[C@H](C(N)=O)[C@H]3C(=O)O[C@H](c4ccccc4)[C@H](c4ccccc4)N3[C@@H]2c2ccc(O)cc2)cc1`: the composite z-score in experiment [1] is 1.13 (inactive); in the experiment on XIP peptide (Xip251-270) it was 0.712. In addition, the z-score in experiment [2] is 0.0021; in experiment [3], -0.559 (inactive); in experiment [4], -0.607 (inactive); in experiment [5], -0.861 (inactive).

Take `CCCC=C(CCC)[C@@H](NS(=O)(=O)CC)c1ccccc1`: the composite z-score is -0.255 (inactive) in experiment [1] and 0.52 in the experiment on XIP peptide (Xip251-270). Also, the z-score is -0.977 in experiment [2], -0.298 (inactive) in experiment [3], 0.304 (inactive) in experiment [4] and 0.408 (inactive) in experiment [5].

For the compound `CO[C@H]1O[C@H](CO)[C@@H](OC(=O)Nc2ccc(C(F)(F)F)cc2)[C@H](OC(=O)Nc2ccccc2)[C@H]1OC(=O)Nc1ccccc1`, the composite z-score is 1.91 (inactive) in experiment [1] and 0.911 in the experiment on XIP peptide (Xip251-270). Also, the z-score is -2.56 in experiment [2], -5.12 (inactive) in experiment [3], -0.628 (inactive) in experiment [4] and -0.699 (inactive) in experiment [5].

`O=C(CS)NCCCCCNC(=O)[C@@H]1C[C@@H]2C(=O)N3CCC[C@H]3C(=O)N2[C@@H]1c1ccc(O)cc1`: the composite z-score in experiment [1] is 0.262 (inactive); in the experiment with XIP peptide (Xip251-270) it was 0.716. Moreover, the z-score in experiment [2] was 0.924; in experiment [3] it was -2.66 (inactive); in experiment [4], 0.0756 (inactive); in experiment [5], 0.0698 (inactive).

Consider `CC(C)NC(=O)[C@@]1(Cc2ccccc2I)c2ccccc2C(=O)N(Cc2ccccc2C(F)(F)F)[C@H]1c1ccc(CO)cc1`, for which the composite z-score is 0.52 (inactive) in experiment [1] and 0.815 in the experiment on XIP peptide (Xip251-270). For the same compound, the z-score in experiment [2] is -1.09; in experiment [3], -3.19 (inactive); in experiment [4], -0.195 (inactive); in experiment [5], 0.0078 (inactive).

As for `COC(=O)c1ccc(OC)c(/C=C\CC(CCc2ccccc2)OC(=O)c2ccncc2)c1` (configuration not stated), the figures for the composite z-score (in experiment [1]; with XIP peptide (Xip251-270)) were -0.661 (inactive) and -0.329, respectively. The z-score is -0.687 in experiment [2], -2.52 (inactive) in experiment [3], 0.0946 (inactive) in experiment [4] and 0.459 (inactive) in experiment [5].

For `COC(=O)[C@@]1(Cc2ccc(OC)cc2)[C@H]2c3cc(C(=O)N4CCCC4)n(CCF)c3C[C@H]2CN1C(=O)c1ccccc1`, the figures for the composite z-score (in experiment [1]; with XIP peptide (Xip251-270)) were 1.24 (inactive) and 0.388, respectively. The z-score in experiment [2] is -1.8; in experiment [3], -5.44 (inactive); in experiment [4], 0.128 (inactive); in experiment [5] it was -0.0625 (inactive).

Turning to `O=C1O[C@@H](c2ccccc2)[C@@H](c2ccccc2)N2[C@@H](c3ccc(O)cc3)[C@]3(C(=O)Nc4ccc(C#CC5=CCCCC5)cc43)[C@@H](C(=O)Nc3nc4ccccc4s3)[C@H]12`, the composite z-score in experiment [1] is 0.433 (inactive); with XIP peptide (Xip251-270), 0.708. Also, the z-score is -0.775 in experiment [2], 3.56 (inactive) in experiment [3], -0.315 (inactive) in experiment [4] and -0.363 (inactive) in experiment [5].

Regarding `CCCCC(O)C1C=CC2C(=O)N(Cc3ccccc3)C(=O)C2N1n1cnnc1` (configuration not stated), the composite z-score was 0.506 (inactive) in experiment [1] and 0.856 with XIP peptide (Xip251-270). Besides, the z-score was -1.33 in experiment [2], -1.62 (inactive) in experiment [3], 0.737 (inactive) in experiment [4] and 0.0163 (inactive) in experiment [5].

`CC(C)CCC[C@@H](C)[C@H]1CC[C@@]2(C)C3=C(CC[C@]12C)[C@@]1(C)CC[C@H](OC(=O)C(C)(C)C)C(C)(C)C1CC3` (some centres not stated): the composite z-score in experiment [1] is 0.434 (inactive); with XIP peptide (Xip251-270) it was -0.0722. Besides, the z-score in experiment [2] is -1.29; in experiment [3], -1.44 (inactive); in experiment [4], -1.13 (inactive); in experiment [5] it was -1.89 (inactive).
